Laboratory results published in PubChem BioAssay (NCI).
This is part of a sample that, as a whole, favours compounds with a hit. Of some 79,000 tested, about 15% had one in any assay. Values without a mark were called inactive. Active and inactive are the calls of the source. Cut-off read from the data, not from the text of the source: active = growth inhibition above about 70%; inactive = the rest.

Legend:
[1] = NCI Yeast Anticancer Drug Screen. Data for the rad50 strain (AID 155);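 note: 0% = growth of vehicle-only cultures of the same strain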; conditions: S. cerevisiae rad50 strain growth inhibition, hits give high values
Outline: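 Readout: growth inhibition relative to vehicle-treated cultures. Compound exposure was carried out in a genetically defined yeast strain deficient in DNA damage repair.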

[2] = NCI Yeast Anticancer Drug Screen. Data for the mec2-1 strain (AID 157); conditions: S. cerevisiae mec2-1 strain, hits give high values
Outline: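 Test agents were screened against the mec2-1 yeast strain, with defined DNA repair or cell cycle alteration. Growth was scored as inhibition against vehicle-only controls.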

[3] = NCI Yeast Anticancer Drug Screen. Data for the sgs1 mgt1 strain (AID 161);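 note: 0% = growth of cultures given vehicle only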; conditions: S. cerevisiae sgs1 mgt1 strain, hits give high values
Outline: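 Inhibition of yeast growth, normalised to vehicle-treated controls, is reported for a strain bearing genetic alterations in DNA damage repair.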

[4] = NCI Yeast Anticancer Drug Screen. Data for the cln2 rad14 strain (AID 165);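 note: 0% = growth equal to vehicle treated cultures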; conditions: S. cerevisiae cln2 rad14 strain, hits give high values
Outline: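 Growth of compound-exposed yeast (cln2 rad14 genotype) measured and expressed as inhibition relative to vehicle.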

[5] = NCI Yeast Anticancer Drug Screen. Data for the bub3 strain (AID 167); conditions: S. cerevisiae bub3 mutant strain, hits give high values
Outline: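 Readout: yeast growth inhibition, expressed relative to vehicle-only wells. The test organism is a mutant strain from a panel with lesions in DNA repair or checkpoint genes.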

[6] = NCI Yeast Anticancer Drug Screen. Data for the mlh1 rad18 strain (AID 175); conditions: S. cerevisiae mlh1 rad18 strain growth inhibition, hits give high values
Outline: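 In this whole-cell yeast screen, a strain with altered DNA damage repair is challenged with compound, and its growth is measured against matched vehicle-treated controls.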

[7] = at 5.0 µM (retest, dose inferred, filed as 0.5)
[8] = at 50.0 µM (retest, dose inferred, filed as 5.0)

Compound: CC(=O)c1cccc(NC(=O)C(=O)NNc2n[nH]c(=S)n2N)c1
- growth inhibition [1, 7]: 16%
- growth inhibition [1, 8]: 95% (active)
- growth inhibition ([1]; at 50.0 µM): 89.4% (active)
- growth inhibition [2, 7]: -20%
- growth inhibition [2, 8]: 94% (active)
- growth inhibition ([2]; at 50.0 µM): 94.1% (active)
- growth inhibition [3, 7]: 6%
- growth inhibition [3, 8]: 90% (active)
- growth inhibition ([3]; at 50.0 µM): 92.9% (active)
- growth inhibition [4, 7]: 19%
- growth inhibition [4, 8]: 77% (active)
- growth inhibition ([4]; at 50.0 µM): 92.4% (active)
- growth inhibition [5, 7]: -19%
- growth inhibition [5, 8]: 95% (active)
- growth inhibition ([5]; at 50.0 µM): 92.8% (active)
- growth inhibition [6, 7]: 19%
- growth inhibition [6, 8]: 94% (active)
- growth inhibition ([6]; at 50.0 µM): 91.1% (active)

Compound: C=Cc1nc(N)nc(-c2ccc(C)cc2)n1
- growth inhibition [1, 7]: 7%
- growth inhibition [1, 8]: 91% (active)
- growth inhibition ([1]; at 50.0 µM): 92.3% (active)
- growth inhibition [2, 7]: 12%
- growth inhibition [2, 8]: 94% (active)
- growth inhibition ([2]; at 50.0 µM): 91.3% (active)
- growth inhibition [3, 7]: 3%
- growth inhibition [3, 8]: 95% (active)
- growth inhibition ([3]; at 50.0 µM): 92.6% (active)
- growth inhibition [4, 7]: -8%
- growth inhibition [4, 8]: 74% (active)
- growth inhibition ([4]; at 50.0 µM): 49.2%
- growth inhibition [5, 7]: 6%
- growth inhibition [5, 8]: 93% (active)
- growth inhibition ([5]; at 50.0 µM): 86% (active)
- growth inhibition [6, 7]: 7%
- growth inhibition [6, 8]: 96% (active)
- growth inhibition ([6]; at 50.0 µM): 95.2% (active)

Compound: C(=[CH]/[Sn]([c]1ccccc1)([c]1ccccc1)[c]1ccccc1)/c1ccccc1
- growth inhibition [1, 7]: 96% (active)
- growth inhibition [1, 8]: 88% (active)
- growth inhibition ([1]; at 50.0 µM): 94.8% (active)
- growth inhibition [2, 7]: 95% (active)
- growth inhibition [2, 8]: 94% (active)
- growth inhibition ([2]; at 50.0 µM): 98.4% (active)
- growth inhibition [3, 7]: 98% (active)
- growth inhibition [3, 8]: 92% (active)
- growth inhibition ([3]; at 50.0 µM): 96.2% (active)
- growth inhibition [4, 7]: 92% (active)
- growth inhibition [4, 8]: 86% (active)
- growth inhibition ([4]; at 50.0 µM): 95% (active)
- growth inhibition [5, 7]: 97% (active)
- growth inhibition [5, 8]: 85% (active)
- growth inhibition ([5]; at 50.0 µM): 99.2% (active)
- growth inhibition [6, 7]: 97% (active)
- growth inhibition [6, 8]: 84% (active)
- growth inhibition ([6]; at 50.0 µM): 94.1% (active)

Compound: COc1ccc2cc(C3CCCC3(C)CC(=O)O)ccc2c1 (configuration not stated)
- growth inhibition [1, 7]: 7%
- growth inhibition [1, 8]: 11%
- growth inhibition ([1]; at 50.0 µM): 57.2%
- growth inhibition [2, 7]: 11%
- growth inhibition [2, 8]: 10%
- growth inhibition ([2]; at 50.0 µM): 39.9%
- growth inhibition [3, 7]: 4%
- growth inhibition [3, 8]: 8%
- growth inhibition ([3]; at 50.0 µM): 62.1%
- growth inhibition [4, 7]: 3%
- growth inhibition [4, 8]: 7%
- growth inhibition ([4]; at 50.0 µM): 11.1%
- growth inhibition [5, 7]: 2%
- growth inhibition [5, 8]: 2%
- growth inhibition ([5]; at 50.0 µM): 3.85%
- growth inhibition [6, 7]: 1%
- growth inhibition [6, 8]: 9%
- growth inhibition ([6]; at 50.0 µM): 64.5%
